An excerpt weighted towards active compounds, which were near 1.8% of everything screened.
VLA-4 inh: inhibition in a human VLA-4 binding assay. P13612. VLA-4 expressing cells, ligand binding flow cytometry. inhibition, % (about 7 µM as worked out from the volumes in the protocol). actives 0.2% (n = 330,000). AID 2557
Target sequence (P13612 whole entry, looked up): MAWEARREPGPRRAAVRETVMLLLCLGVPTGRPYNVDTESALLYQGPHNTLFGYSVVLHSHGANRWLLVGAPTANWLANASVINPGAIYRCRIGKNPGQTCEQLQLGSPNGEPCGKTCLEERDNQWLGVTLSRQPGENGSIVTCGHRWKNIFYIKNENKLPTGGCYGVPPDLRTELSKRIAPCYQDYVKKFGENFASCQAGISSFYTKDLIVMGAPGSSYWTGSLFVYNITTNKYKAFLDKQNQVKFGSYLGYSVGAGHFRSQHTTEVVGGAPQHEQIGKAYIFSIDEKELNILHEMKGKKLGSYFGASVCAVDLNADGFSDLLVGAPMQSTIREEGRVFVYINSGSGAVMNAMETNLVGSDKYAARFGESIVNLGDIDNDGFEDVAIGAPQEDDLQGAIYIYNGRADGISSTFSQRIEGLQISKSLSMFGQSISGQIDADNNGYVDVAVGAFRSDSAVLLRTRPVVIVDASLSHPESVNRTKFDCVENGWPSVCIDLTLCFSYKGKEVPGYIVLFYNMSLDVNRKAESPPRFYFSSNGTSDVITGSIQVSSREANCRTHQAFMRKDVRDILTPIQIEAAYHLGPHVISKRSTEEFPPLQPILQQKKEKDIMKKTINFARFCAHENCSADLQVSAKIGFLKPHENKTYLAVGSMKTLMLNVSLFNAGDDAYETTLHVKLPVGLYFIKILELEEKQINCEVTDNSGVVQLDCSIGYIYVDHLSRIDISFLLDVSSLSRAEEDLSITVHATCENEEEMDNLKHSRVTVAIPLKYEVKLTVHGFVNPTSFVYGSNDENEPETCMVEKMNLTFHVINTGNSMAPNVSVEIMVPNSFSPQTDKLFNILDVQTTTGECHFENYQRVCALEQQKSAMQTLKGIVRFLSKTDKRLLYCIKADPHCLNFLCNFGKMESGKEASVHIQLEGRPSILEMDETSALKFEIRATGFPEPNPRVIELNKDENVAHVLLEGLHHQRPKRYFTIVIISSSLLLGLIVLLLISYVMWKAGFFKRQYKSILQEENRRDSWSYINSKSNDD
LANA-H2A inh: blocks KSHV LANA binding to histone H2A/H2B; inhibition, % (test concentration not listed); actives 0.6% (n = 320,000); cell-free LANA-H2A/H2B peptide, fluorescence polarization; Q9QR71; in the data active means inhibition mostly above about 10%, no sharp cut-off; inactive means mostly below about 6.7%
GRK2 inh: inhibitors of human GRK2 displacing RNA aptamer; P25098; bead flow cytometry, FAM-aptamer displacement from GRK2; inhibition of aptamer binding, % at 10 µM; actives 0.59% (n = 330,000);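 active means inhibition of aptamer binding above 40%, roughly 3 SD of noise, on plates passing a quality check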;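 further: median bead fluorescence of bound FAM aptamer so fluorescent compounds give negative values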
PKD1 inh: PKD1 (human) kinase inhibition; PKD1 kinase fluorescence polarization assay; actives 0.056% (n = 200,000); Q15139; inhibition, % (no concentration beside the values)
DSG3 Ab inh: human desmoglein-3 autoantibody binding inhibition; DSG3-coupled beads, scFv-anti-DSG3-GFP binding, flow cytometry; active compounds read low; binding (percent of control), % at 10 µM; actives 0.48% (n = 310,000); AID 588358;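 active means binding more than 3 SD below its plate's average and above zero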;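 further: hits lower antibody fragment binding to DSG3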
HDAC3 inh: blocks human histone deacetylase 3; O15379; recombinant HDAC3, fluorogenic peptide/trypsin coupled, fluorescence; inhibition, % at 8.3 µM; actives 0.15% (n = 320,000); AID 2718; in the data active means inhibition above about 26%, passing the limit was not always enough
VLA-4 mod pick: confirmation of allosteric modulators of human VLA-4 integrin. shares compounds with VLA-4 inh. U937 cells, HUTS-21 LIBS mAb binding, flow cytometry; LDV ligand present at threefold Kd. inhibition, % at 6.7 µM. actives 2% (n = 1,300); in the data active means inhibition above about 40%
Hits are given with their value; - = inactive; ? = inconclusive; . = no result shown; + = active, no number. Unless noted, no stated cut-off is given here; in the data, active means inhibition above about 50%; inactive means the rest.

SMILES	VLA-4 inh	LANA-H2A inh	GRK2 inh	PKD1 inh	DSG3 Ab inh	HDAC3 inh	VLA-4 mod pick
CC(C)c1ccc(N=C2N=C(N)c3ccccc32)cc1	-	-	-	.	-	-	.
COc1ccc(CC(=O)NNC(=O)c2c(-c3ccccc3Cl)noc2C)cc1OC	-	-	-	.	-	-	.
COc1cccc(C2CC(=O)Nc3cc4c(cc32)OCCO4)c1OC(C)C (stereo unspecified)	-	-	-	-	-	-	-
CNc1nc(OCCNC(=O)Nc2ccccc2)nc(N2CCOCC2)n1	58.8	-	-	-	.	-	-
C/C(=N\Nc1ccc([N+](=O)[O-])cc1[N+](=O)[O-])c1cccnc1	-	-	-	.	-	-	-
O=C(CSc1nnc(-c2ccc(Cl)cc2)n1Cc1ccco1)NCc1ccc2c(c1)OCO2	89	-	-	-	-	-	-
COC(=O)Nc1ccc(S(=O)(=O)N2CCCc3ccccc32)cc1	79	-	-	-	-	-	-
Cc1ccc(-c2cc(C(=O)N3CCN(C4CCS(=O)(=O)C4)CC3)c3ccccc3n2)cc1 (stereo unspecified)	-	-	-	.	-	-	-
CCC(=O)N=c1sc2cc([N+](=O)[O-])ccc2n1CCOC	-	-	-	-	-	-	.
COCCN1C(=O)/C(=C2/C(=O)N(CC(=O)Nc3ccccc3Cl)c3ccccc32)SC1=S	-	-	-	.	-	-	.
CCN(C[C@H]1N[C@@](Cc2ccccc2)(C(=O)OC)[C@H]2C(=O)N(Cc3ccccc3)C(=O)[C@@H]12)S(=O)(=O)c1ccc(OC(F)(F)F)cc1	-	+	-	.	-	-	-
COCCN(Cc1cc2cc3c(cc2nc1Cl)OCO3)C(=O)Nc1ccc(OC)cc1	54	-	-	-	-	-	-
CCC(=O)N(Cc1ccc(S(N)(=O)=O)cc1)C1CC(=O)N(c2ccc(OC)cc2)C1=O (stereo unspecified)	-	-	-	-	.	-	-
COc1cc(/C=C2/CCCC(C(=O)C(F)(F)F)=C2O)ccc1O	-	-	-	.	-	.	.
C/C(COc1ccccc1)=N\NC(=O)c1nnn(-c2nonc2N)c1CSc1ccccc1	-	-	-	.	.	-	.
O=C(c1cc2nc(-c3ccc(Cl)cc3)cc(C(F)(F)F)n2n1)N1CCOCC1	-	-	-	-	-	-	-
CCC(=O)Nc1ccc2c(c1)ncn2-c1ccccc1	53.2	-	-	-	-	-	-
O=C(c1cc(-c2ccccc2)nc2ccccc12)N1CCN(C2CCS(=O)(=O)C2)CC1 (stereo unspecified)	-	-	-	.	-	-	.
O=C(NC1CCCCC1)c1ccc(S(=O)(=O)NCc2ccco2)cc1	52	-	-	-	-	-	-
CSc1ccccc1NC(=O)c1ccc([N+](=O)[O-])cc1	-	-	-	-	.	-	.
CCn1cc(/C=N\NC(=O)c2c[nH]c3ccccc23)c(C)n1	-	-	-	-	-	-	.
COc1ccc(C(=O)N(Cc2ccccc2)c2cccc(C)c2)c(OC)c1OC	-	-	-	.	-	-	.
O=C(NCc1ccccc1F)C1CCN(C(=O)c2sccc2-n2cccc2)CC1	111	-	-	-	-	-	-
COc1ccc([C@H]2C(C(=O)O)=C[C@@H](CC3CCCC3)N2S(=O)(=O)c2ccc(C)cc2)cc1OC	-	.	-	.	-	.	-
CCOc1cccc(N2C(=O)CC(N(CCc3ccc(OC)c(OC)c3)C(=O)CC)C2=O)c1 (stereo unspecified)	-	-	-	-	-	-	-
SMILES	VLA-4 inh	LANA-H2A inh	GRK2 inh	PKD1 inh	DSG3 Ab inh	HDAC3 inh	VLA-4 mod pick
COC(=O)c1cccnc1-n1c(=O)c2cccnc2n(Cc2cccc([N+](=O)[O-])c2)c1=O	67	-	-	-	-	-	-
CCCOc1c(OC)cccc1C1CC(=O)Nc2cc3c(cc21)OCCO3 (stereo unspecified)	-	-	-	-	-	-	-
Cn1c(=O)c(/C=C/c2ccc(F)cc2)nc2ccccc21	.	.	.	-	-	.	.
O=[N+]([O-])c1cccc(-c2cn3nc(-c4ccccc4)c(-c4ccccc4)nc3n2)c1	-	-	-	.	-	-	.
Cc1cnc(C(=O)OCC(=O)NC(C)c2ccccc2)cn1 (stereo unspecified)	-	-	-	.	.	-	.
Cc1ccc(C(=O)N/C(=C/c2cccnc2)C(=O)N2CCCCCC2)cc1	-	-	-	.	-	-	.
COc1cc2c(cc1OC)C(c1ccc(OC)c(OC)c1OC)CC(=O)N2 (stereo unspecified)	-	-	-	.	-	-	-
CCOc1ccc(CN2CCN(Cc3cn(CC)nc3C)CC2CCO)cc1 (stereo unspecified)	-	-	-	-	-	-	-
O=C(CNC(=O)c1sc2ccccc2c1Cl)NCc1cccc(C(F)(F)F)c1	53.3	-	-	.	-	.	-
CCN1C(=O)Cc2cc(S(=O)(=O)NCCc3ccccc3)ccc21	-	-	-	.	-	-	-
Clc1ccc2c(N/N=C/c3ccc(Br)cc3)ccnc2c1	51	-	-	-	-	-	-
Cc1ccc(NS(=O)(=O)c2ccc3c(c2)CC(=O)N3)cc1F	-	-	-	.	-	-	-
COc1ccc(C(CC(=O)Nc2ccccn2)N2Cc3ccccc3C2=O)cc1OC (stereo unspecified)	-	-	-	.	-	-	.
COc1ccc(S(=O)(=O)CC(=O)c2cc(C)c(O)c(C)c2)cc1	50	-	-	.	-	-	-
NS(=O)(=O)c1ccc(NC(=O)Nc2ccccc2)cc1	-	-	-	.	-	.	-
Cc1ccc(S(=O)(=O)N(C)CCCC(=O)N2CCCCC2)cc1	-	-	-	.	-	-	.
Cc1ccc(S(=O)(=O)NNC(=O)Nc2ccc([N+](=O)[O-])cc2)c(C)c1	-	-	-	.	-	-	.
Cc1ccc(S(=O)(=O)CCC(=O)OCc2ccc(S(=O)(=O)C(C)C)cc2)cc1	51	-	-	-	-	-	-
COc1ccc(-c2nnc3ccc(SCC(=O)NCc4ccco4)nn23)cc1OC	-	-	-	-	-	-	-
COCC(=O)N(C)C[C@H]1Oc2ncc(Br)cc2C(=O)N([C@@H](C)CO)C[C@H]1C	.	.	.	.	-	.	.
O=C(NC1CCCCC1)c1ccccc1NC(=S)NC(=O)C1CC1	-	-	-	-	-	-	.
CC(C)(C)C(=O)Oc1cc(N)n(S(=O)(=O)c2ccc(F)cc2)n1	-	-	-	-	-	?	.
COc1ccccc1C(=O)COC(=O)Cn1nc(C)c([N+](=O)[O-])c1C	-	-	-	.	-	-	.
C[C@H](CO)N1C[C@H](C)[C@@H](CN(C)S(=O)(=O)c2ccccc2F)OCc2cnnn2CCCC1=O	.	.	.	.	-	.	.
Cc1cc(N/N=C/c2ccncc2)c([N+](=O)[O-])cc1[N+](=O)[O-]	-	-	-	.	-	-	.
